Test [1] has as its target Calcium and integrin-binding protein 1 (Homo sapiens) (UniProt Q99828). Put plainly: Primary qHTS for Identification of Calcium Integrin Binding Protein 1 (CIB1) Competitor (AID 1508620; active means well fitted curve in the direction sought with a large enough effect; an effect the other way counts as inactive or inconclusive;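 further: GST tagged CIB1 binding a fluorescein labelled alphaIIb integrin peptide tracer; top concentration of the series differs between compounds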). Put shortly: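 Fluorescence polarization competition: CIB1-GST (1 uM final) preincubated with compound 15 min at room temperature, then FITC-labeled alphaIIb peptide (100 nM final) added for another 15 min. Polarization read at Ex 480/Em 540.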

Test [2] addresses Cytochrome P450 2D6 (Homo sapiens) (UniProt P10635). Nature of the test: Cytochrome P450 family 2 subfamily D member 6 (CYP2D6) small molecule antagonists: luciferase biochemical (cell-free) qHTS assay (AID 1645840). Further: nearly all actives have a fitted effect of over 55% in size. Further: potency means the concentration at half of the fitted maximal effect. In a few lines: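 P450-Glo CYP2D6 system: proluciferin substrate converted by enzyme to luciferin, read by luminescence proportional to activity. Enzyme-substrate mix with compound 10 min at room temperature, then NADPH regeneration 1 h before detection reagent.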

The target of test [3] is Cytochrome P450 2C9 (Homo sapiens) (UniProt P11712). Put plainly: Cytochrome P450 family 2 subfamily C member 9 (CYP2C9) small molecule antagonists: luciferase biochemical (cell-free) qHTS assay (AID 1645842). Further: potency means the concentration at half of the fitted maximal effect; nearly all actives have a fitted effect of over 55% in size. In a few lines: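 P450-Glo CYP2C9 system: proluciferin substrate with enzyme in mix containing 0.4% BSA, 10 min at room temperature, then NADPH regeneration solution added and incubated 1 h at 37C. Detection reagent stopped reaction; luminescence read after 20 min as RLU.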

The nature of test [4]: Primary qHTS for inhibitors of nuclear receptor binding SET domain protein 2 (NSD2) in an isogenic RCH-ACV NSD2 p.E1099K mutant (9B) (AID 1645876; active means well fitted curve in the direction sought with a large enough effect; an effect the other way counts as inactive or inconclusive; further: nearly all actives have a fitted effect of over 70% in size; further: potency means the concentration at half of the fitted maximal effect).

Inconclusive results are not listed. Activity calls are given as the source filed them. Unless noted, the call rests on the fitted dose curve; in most records, active means well fitted curve in the direction sought with a large enough effect in the repeat runs; inconclusive means weak or mixed curves; inactive means no such curve, though single readings can be large; an effect the other way counts as inactive or inconclusive.

We go through 6 molecules from PubChem BioAssay (NCATS).

Sequence of Calcium and integrin-binding protein 1 (Homo sapiens) (Q99828 whole entry, looked up): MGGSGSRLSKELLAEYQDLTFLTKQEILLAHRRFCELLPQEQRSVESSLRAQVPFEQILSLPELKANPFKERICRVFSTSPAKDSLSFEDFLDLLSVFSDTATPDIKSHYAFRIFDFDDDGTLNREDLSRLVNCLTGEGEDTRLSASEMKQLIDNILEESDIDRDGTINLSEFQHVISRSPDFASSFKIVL
Sequence of Cytochrome P450 2D6 (Homo sapiens) (P10635 whole entry, looked up): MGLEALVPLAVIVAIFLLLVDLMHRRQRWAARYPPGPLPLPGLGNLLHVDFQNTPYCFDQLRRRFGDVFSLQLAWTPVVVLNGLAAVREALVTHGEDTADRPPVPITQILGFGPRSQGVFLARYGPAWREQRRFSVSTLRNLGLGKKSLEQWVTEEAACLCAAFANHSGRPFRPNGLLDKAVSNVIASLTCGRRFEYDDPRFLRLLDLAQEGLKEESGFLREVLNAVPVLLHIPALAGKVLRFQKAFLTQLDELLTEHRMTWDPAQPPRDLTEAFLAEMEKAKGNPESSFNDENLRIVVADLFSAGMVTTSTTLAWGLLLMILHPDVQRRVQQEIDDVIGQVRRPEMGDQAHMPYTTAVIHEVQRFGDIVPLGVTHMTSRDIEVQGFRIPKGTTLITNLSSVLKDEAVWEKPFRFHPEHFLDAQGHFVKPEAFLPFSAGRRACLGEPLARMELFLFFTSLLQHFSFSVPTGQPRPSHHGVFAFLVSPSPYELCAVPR
Sequence of Cytochrome P450 2C9 (Homo sapiens) (P11712 whole entry, looked up): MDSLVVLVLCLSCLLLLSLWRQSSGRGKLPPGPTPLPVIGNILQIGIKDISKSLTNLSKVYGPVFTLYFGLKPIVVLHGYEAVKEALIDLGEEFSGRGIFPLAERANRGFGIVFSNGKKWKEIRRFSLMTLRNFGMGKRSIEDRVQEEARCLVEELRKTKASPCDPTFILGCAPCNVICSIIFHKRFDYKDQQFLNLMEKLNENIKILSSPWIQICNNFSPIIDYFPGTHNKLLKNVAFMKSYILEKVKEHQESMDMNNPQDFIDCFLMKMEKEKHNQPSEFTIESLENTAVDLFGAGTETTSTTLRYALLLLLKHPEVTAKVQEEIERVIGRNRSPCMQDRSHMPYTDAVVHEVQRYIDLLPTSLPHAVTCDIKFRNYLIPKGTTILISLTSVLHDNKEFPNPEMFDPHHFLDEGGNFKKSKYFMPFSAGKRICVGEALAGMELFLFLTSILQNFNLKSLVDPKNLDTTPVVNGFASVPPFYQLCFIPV

Consider `O=C(Nc1ccccc1)N1CCN(Cc2ccc3ccccc3n2)CC1`, for which the Potency entry in test [1], in test [2] and in test [4] was “inactive” throughout. Besides, the Potency in test [3] is 10700 nM (active).

For the molecule `COc1ccc(-c2cnc(-c3cccc4c3-c3ccccc3C4=O)o2)cc1`, the Potency result in test [1] and in test [2] was “inactive” throughout. In addition, the values for the Potency in test [3] and in test [4] were 657 nM (active) and 89.3 nM (active), respectively.

Take `O=C(O)c1ccccc1NC(=O)N1CCC(c2ccccc2C(F)(F)F)CC1`: the Potency result in test [1], in test [2] and in test [4] was “inactive” each time. In test [3], the Potency is 849 nM (active).

Take `CN1CCN(Cc2ccc(-c3cnc4[nH]cc(-c5ccc6[nH]ccc6c5)c4c3)cc2)CC1`: in test [1], the Potency result is “inactive”. The Potency in test [2] was 2130 nM (active); in test [3], 12000 nM (active); in test [4], 1450 nM (active).

As to `CC(C)(C#N)c1ccc(N2C(=O)OCc3cnc4ccc(-c5cnc6ccccc6c5)cc4c32)cc1`, the Potency result in test [1] and in test [2] was “inactive” throughout. In addition, the Potency is 2680 nM (active) in test [3] and 728 nM (active) in test [4].

As to `Cn1c(=O)n(-c2ccc(C(C)(C)C#N)cc2)c2c3cc(C#Cc4cccnc4)ccc3ncc21`, the Potency entry in test [1] and in test [2] was “inactive” each time. Besides, the Potency in test [3] was 522 nM (active); in test [4], 17.8 nM (active).
